In PubChem BioAssay (Tox21):
Inconclusive results are not listed. Unmarked numbers belong to inactive results. Calls come from the whole dose curve; as a rule, active = well fitted cell-killing curve with a large enough effect in the repeat runs; inconclusive = weak or mixed curves; inactive = flat fitted curve, though single readings scatter.
% is set by controls: 0 for no effect and ±100 for the full control effect.

Experiment: qHTS RealTime-Glo MT Cell Viability Assay in HepG2 cells - 8 hour (AID 1224873); note: nearly all actives have a fitted effect of over 55% in size
Settings: RealTime-Glo luminescence; series mostly up to 76.8 µM; viability change, negative = cytotoxic: at the top concentration
Text: National Center for Advancing Translational Sciences [NCATS]
NIH Chemical Genomics Center [NCGC]
U.S. Environmental Protection Agency [EPA]
National Institutes of Environmental Health Sciences [NIEHS]
National Toxicology Program [NTP]
U.S. Food and Drug Administration [FDA]
Measure of cell viability is critical in the cell-base assay. Analysis of cell viability is necessary for the characterization of cell responses to cytotoxic drugs and environmental stress. A RealTime-Glo MT Cell Viability Assay to monitor cell viability in real time of continues cell culture during 40 hours of compound treatment was used to screen Tox21 10K library compounds in HepG2 cells. The RealTime-Glo MT Cell Viability Assay is a nonlytic, homogeneous, bioluminescent method to measure cell viability in real time using a simple, plate-based method. The assay involves adding NanoLuc luciferase and a cell-permeant prosubstrate to cells in culture. Viable cells reduce the proprietary prosubstrate to generate a substrate for NanoLuc luciferase. This substrate diffuses from cells into the surrounding culture medium, where it is rapidly used by the NanoLuc Enzyme to produce a luminescent signal. The signal correlates with the number of viable cells, making the assay well suited for cytotoxicity studies.
Tox21 Assay Protocol Summary:
The mixture of HepG2 cell suspension and reagents were dispensed at 600cells/6 ul/well in 1536-well tissue culture treated black solid bottom plates using a Multidrop dispenser. After the assay plates were incubated at a 37 C/5% CO2 incubator for 5 hours, 23 nL of compounds dissolved in DMSO, positive and negative controls was transferred to the assay plate by a pintool work station. The plates were incubated at 37 C for 40 hours. The luminescence intensity were measured at 0h, 8h, 16h, 24h, 32h and 40h time points using ViewLux plate reader during compound treatment.
In the case of `C=Cc1ccc(C(C)(C)C)cc1`, the “viability change, negative = cytotoxic” value is reported as 6.04%.
In the case of `CC(C)[C@H]1CC[C@H](C)C[C@@H]1O`, the “viability change, negative = cytotoxic” value is reported as 0.633%.
With `CC(C)c1ccc(C=O)cc1` the “viability change, negative = cytotoxic” value was 1.72%.
With `C[C@H]1[C@@H](c2ccccc2)NC(=O)N1C` the “viability change, negative = cytotoxic” value was 2.74%.
With `CO[Si](CCCn1c(=O)n(CCC[Si](OC)(OC)OC)c(=O)n(CCC[Si](OC)(OC)OC)c1=O)(OC)OC` the “viability change, negative = cytotoxic” value was 0.188% [at 35.3 µM].
For `CCCCCCCCCOC(=O)c1ccccc1C(=O)OCCCCCCCCC`, the “viability change, negative = cytotoxic” value was -0.432%.
For `CCC(=O)CC`, the “viability change, negative = cytotoxic” value was 0.755%.
For `CNCCS(=O)(=O)O`, the “viability change, negative = cytotoxic” value was -0.368%.
In the case of `CC(=O)O[C@@H]1CC2CCC1(C)C2(C)C` (stereo not given in full), the “viability change, negative = cytotoxic” value is reported as 1.45%.
In the case of `CC(C)C[C@@H]1[C@H](c2ccccc2)OC(=O)N1CCCN1CCCCCC1`, the “viability change, negative = cytotoxic” value is reported as 0.808% [at 35.3 µM].
With `O=[N+]([O-])c1c(Cl)cc(Cl)cc1Cl` the “viability change, negative = cytotoxic” value was 1.63%.
For `CC(=O)CC(=O)Nc1ccc(C)cc1C`, the “viability change, negative = cytotoxic” value was -4.03%.
With `CC(=O)OC1CCCCC1C(C)(C)C` (stereo not given) the “viability change, negative = cytotoxic” value was 2.37%.
In the case of `Cn1nnc2c(C(N)=O)ncn2c1=O`, the “viability change, negative = cytotoxic” value is reported as 6.11% [at 35.3 µM].
For `CCCCCc1cccc(=O)o1`, the “viability change, negative = cytotoxic” value was 2.39%.
With `COP(=O)(O)OP(=O)(O)OC` the “viability change, negative = cytotoxic” value was 4.41%.
For `CC1=NN(c2ccc(S(=O)(=O)O)cc2)C(=O)C1`, the “viability change, negative = cytotoxic” value was 1.39%.
For `O=C[O][Al]([O]C=O)[O]C=O`, the “viability change, negative = cytotoxic” value was -1.7%.
With `C=CCOC(=O)CCCCCC` the “viability change, negative = cytotoxic” value was 3.75%.
In the case of `CC1=C(C(=O)O)N2C(=O)[C@@H](NC(=O)[C@H](N)c3ccccc3)[C@H]2SC1`, the “viability change, negative = cytotoxic” value is reported as 2.89% [at 35.3 µM].
In the case of `C/C(=C1\CCOC(=O)S1)N(C=O)Cc1cnc(C)nc1N`, the “viability change, negative = cytotoxic” value is reported as 0.347% [at 35.3 µM].
`CCOC(CN1CCN(CC(C)C(=O)c2ccccc2)CC1)c1ccccc1` (stereo not given) gave a viability change, negative = cytotoxic of -2.57% [at 15.8 µM].
With `C=CCCCCCCCCC(=O)OCCCC` the “viability change, negative = cytotoxic” value was -6.18%.
In the case of `O=Cc1cc2ccccc2o1`, the “viability change, negative = cytotoxic” value is reported as -6.49%.
In the case of `CC1OCCC1=O` (stereo not given), the “viability change, negative = cytotoxic” value is reported as 1.14%.
In the case of `CCC[C@@H]1C[C@@H](C(=O)N[C@@H]([C@H]2O[C@H](SC)[C@H](O)[C@@H](O)[C@H]2O)[C@@H](C)O)N(C)C1`, the “viability change, negative = cytotoxic” value is reported as 0.625% [at 35.3 µM].
In the case of `CC(C)=CCC/C(C)=C/COC=O`, the “viability change, negative = cytotoxic” value is reported as -0.117%.
In the case of `Cc1ccc2c(c1)C(=O)c1ccccc1C2=O`, the “viability change, negative = cytotoxic” value is reported as -8.47%.
For `Cc1ccccc1C(N)=O`, the “viability change, negative = cytotoxic” value was 1.98%.
For `CSc1cnccn1`, the “viability change, negative = cytotoxic” value was 2.88%.
For `CCCCSCCCC`, the “viability change, negative = cytotoxic” value was 3.67%.
In the case of `CC(C)Cn1cnc2c1c(=O)n(C)c(=O)n2C`, the “viability change, negative = cytotoxic” value is reported as 2.05% [at 35.3 µM].
For `CCCCC1CCC(O)CC1` (stereo not given), the “viability change, negative = cytotoxic” value was -0.318%.
In the case of `CCC(C(=O)OCCN1CCOC(c2ccccc2)C1C)c1ccccc1` (stereo not given), the “viability change, negative = cytotoxic” value is reported as -7.54% [at 35.3 µM].
With `CC1CCc2c(N3CCC(O)CC3)c(F)cc3c(=O)c(C(=O)O)cn1c23` (stereo not given) the “viability change, negative = cytotoxic” value was -8.32% [at 35.3 µM].
For `Cc1c(Cl)cccc1Cl`, the “viability change, negative = cytotoxic” value was 4.79%.
In the case of `CCCCCCCCCCCCCCC(=O)NC(CO)CCCCCCCCCCCCCC` (stereo not given), the “viability change, negative = cytotoxic” value is reported as 3.69%.
For `CCCCOC(=O)[C@H](C)O`, the “viability change, negative = cytotoxic” value was 4.93%.
For `O=NN(CCCl)C(=O)NC1CCCCC1`, the “viability change, negative = cytotoxic” value was 0.549% [at 35.3 µM].
For `O=C(O)[C@H](O)c1ccccc1`, the “viability change, negative = cytotoxic” value was 1.26% [at 35.3 µM].
